Hit rate of the full screen: of about 300,000 compounds, about 480 (0.16%) were called active.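 The calls were made as follows: active = inhibition over 29.93%, a cutoff 3 SD above the screen mean, later confirmed by dose response; inconclusive = inhibition over 29.93% but no dose response follow-up; inactive = inhibition at most 29.93% or unconfirmed.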 Not all results are given here. Potency and affinity values are given separately.
experiment: inhibitors of PhoP regulon expression, primary screen, Salmonella Typhimurium, GFP reporter (AID 1863);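 also: 0% = low Mg2+ inducing control and 100% = high Mg2+ repressing control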; conditions: S. Typhimurium PhoP-regulated promoter GFP reporter, 4 h; at 50 µM; stronger effect = higher value

Compound | inhibition
CC(=O)c1c(N2CCN(c3ccc(F)cc3)CC2)nc(=S)n(Cc2ccccc2)c1C | -9.08% (inactive)
CCN(CC)CC(=O)Nc1ccc(-c2ccc(NC(=O)CN(CC)CC)c(OC)c2)cc1OC | -5.12% (inactive)
O=C(O)c1ccc(NC(=O)C(c2ccccc2)c2ccccc2)cc1 | -7.69% (inactive)
COc1cccc(C2c3[nH]c4ccccc4c3CCN2C(=O)Cn2cncn2)c1OC (stereo not given) | -2.77% (inactive)
CCN(CC)C(=O)Oc1nnc(SC(C)C)n1-c1ccc(Cl)cc1 | -0.67% (inactive)
O=C(Nc1nc(-c2ccccn2)cs1)c1ccc(Br)s1 | 8.88% (inactive)
O=C(Nc1nc(-c2cccs2)cs1)c1ccc(Cl)s1 | 7.37% (inactive)
CCOC(=O)c1c(C)[nH]c(C(=O)COC(=O)CNC(=O)c2ccccc2Cl)c1C | -9.12% (inactive)
Cc1occc1C(=O)NC(C)C(C)(C)C (stereo not given) | 0.78% (inactive)
Cc1ccccc1CSCCC(=O)NCCC1=CCCCC1 | 6.03% (inactive)
Cn1c(=O)c(-c2ccccc2)nc2ccccc21 | -3.46% (inactive)
Cn1nc(-c2ccc(Cl)cc2)nc2c(=O)n(C)c(=O)nc1-2 | 20.5% (inactive)
COc1ccc(CCNCC(O)Cn2c3ccccc3c3ccccc32)cc1OC (stereo not given) | -4.43% (inactive)
COc1ccccc1NCC(O)Cn1c2ccccc2c2ccccc21 (stereo not given) | -3.61% (inactive)
COc1ccc(NC(=O)C2=NN(C3CCS(=O)(=O)C3)C(=O)CC2)cn1 (stereo not given) | 3.89% (inactive)
O=C(CSc1oc(-c2cccs2)nc1S(=O)(=O)c1ccc(F)cc1)NCC1CCCO1 (stereo not given) | -4.95% (inactive)
CSC[C@H](NC(=O)Cc1c(C)c2cc3c(C)c(C)oc3cc2oc1=O)C(=O)N[C@@H](Cc1ccccc1)C(=O)O | 5.06% (inactive)
Cc1ccc(C(=O)Nc2ccccc2Sc2ccccc2)cc1 | -6.94% (inactive)
Cc1ccc(C(=O)CC(=O)c2ccccc2)cc1 | 6.5% (inactive)
COc1cccc(NC(=O)CCC2CCN(C(=O)c3sccc3C)CC2)c1 | -6.68% (inactive)
O=C(CCNC(=O)c1ccc([N+](=O)[O-])cc1)NCCc1ccc(Cl)cc1 | 8.36% (inactive)
COCCCn1c(=O)c2sccc2n2c(CCCC(=O)N(C)Cc3ccco3)nnc12 | -1.76% (inactive)
Cn1ccnc1SCC(=O)NC1CC1 | 6.54% (inactive)
Cc1cc(Nc2cccc(F)c2)nc(NCc2ccccc2)n1 | 4.66% (inactive)

Compound | inhibition
Cc1cc(Nc2ccccc2)nc(NCc2ccccc2)n1 | 19.9% (inactive)
Cc1[nH]c(=O)[nH]c(=O)c1S(=O)(=O)Nc1ccc(Cl)c([N+](=O)[O-])c1 | 5.49% (inactive)
O=S1(=O)NC(=NCCc2ccccn2)c2ccccc21 | 10.3% (inactive)
O=Cc1ccc2ccc3cccnc3c2n1 | -0.13% (inactive)
CCOC(=O)c1ccc2c(c1)NC(=O)C(N1CCN(c3ccc(OC)cc3)CC1)S2 (stereo not given) | 8.89% (inactive)
COc1ccc(N(C(=O)c2ccncc2)S(=O)(=O)c2cccs2)cc1 | 8.99% (inactive)
Cc1ccccc1-n1c(SCC(=O)c2cc(C)n(C)c2C)nnc1-c1ccncc1 | -15.5% (inactive)
O=C(N/N=C/c1ccc[nH]1)c1ccc([N+](=O)[O-])cc1 | 5.92% (inactive)
O=C(N/N=C/c1ccc[nH]1)c1cccc([N+](=O)[O-])c1 | 2.02% (inactive)
Cn1c(CCCOc2ccc(Cl)cc2Cl)nnc1SCC(=O)Nc1ccc(F)c(Cl)c1 | -2.33% (inactive)
CCC(=O)c1ccc(OCC(=O)OCC(=O)c2cc(C)n(CC3CCCO3)c2C)cc1 (stereo not given) | -5.94% (inactive)
CCOC(=O)N1CCN(S(=O)(=O)c2ccc(C(=O)N(CCN(C)C)c3nc4ccc(Cl)cc4s3)cc2)CC1 | 14% (inactive)
CCOc1c(Cl)cc(CNCc2ccncc2)cc1OC | 2.05% (inactive)
O=C(Nc1ncccc1O)C1CCN(S(=O)(=O)c2ccc3ccccc3c2)CC1 | -9.16% (inactive)
CCn1c2c(c(=N)c3c1CCC3)CCC2 | -5.05% (inactive)
CCOC(=O)Cn1c2c(c(=N)c3ccccc31)CCC2 | 3.57% (inactive)
CCn1c2c(c(=N)c3c1CCC3)CCCC2 | -3.7% (inactive)
CCCn1c2c(c(=N)c3c1CCC3)CCCC2 | -0.71% (inactive)
CCCCCCCn1c2c(c(=N)c3c1CCC3)CCCC2 | 5.7% (inactive)
CCCCCn1c2c(c(=N)c3ccccc31)CCC2 | 12.1% (inactive)
CCCCn1c2c(c(=N)c3c1CCC3)CCC2 | -14.8% (inactive)
CCCCCCn1c2c(c(=N)c3c1CCC3)CCC2 | 12.9% (inactive)
CCOn1c(SCC)nc2ccccc2c1=O | 5.58% (inactive)
CC(C)c1ccc(NC(=O)CCCN2C(=S)NC(C)(C)CC2C)cc1 (stereo not given) | 3.65% (inactive)

Compound | inhibition
COC(=O)c1ccc(NC(=O)CN2CCN(c3ccccc3C)CC2)cc1 | -8.21% (inactive)
O=C(Nc1ccccc1)c1cc(S(=O)(=O)NCc2ccncc2)ccc1Cl | -1.47% (inactive)
CCc1c(C(=O)NNC(=S)NCC2CCCO2)csc1C (stereo not given) | 8.11% (inactive)
COc1ccc(OC)c(-c2csc(NC(=O)c3ccccc3F)n2)c1 | -4.14% (inactive)
Cc1cc(C)c2cc(C=O)c(Cl)nc2c1 | 3.78% (inactive)
CCOC(=O)CN1CC23C=CC(O2)C(C(=O)NCc2ccc(C)cc2)C3C1=O (stereo not given) | 10.7% (inactive)
CC(C)CCNC(=O)C12CN(Cc3ccccc3)CC1C(c1ccc([N+](=O)[O-])cc1)=NO2 (stereo not given) | 16.1% (inactive)
CC(C(=O)NC1C=CS(=O)(=O)C1)N1C(=O)/C(=C/c2cccc(Cl)c2)SC1=S (stereo not given) | 27.8% (inactive)
COc1ccc(/C=C2\SC(=S)N(C(C)C(=O)NC3C=CS(=O)(=O)C3)C2=O)cc1 (stereo not given) | -13.9% (inactive)
CC(C(=O)N(C)C1CCS(=O)(=O)C1)N1C(=O)/C(=C/c2ccc(F)cc2)SC1=S (stereo not given) | 3.59% (inactive)
CC(C(=O)NC1C=CS(=O)(=O)C1)N1C(=O)/C(=C\c2ccccc2)SC1=S (stereo not given) | -3.24% (inactive)
Cc1nn(C)c(C(=O)N/N=C/c2cccc(Oc3ccccc3)c2)c1Br | 8.95% (inactive)
COc1ccc(CC(=O)N2CC3(C)CC2CC(C)(C)C3)cc1 (stereo not given) | 1.16% (inactive)
COc1ccc(F)c(CN2CCCC(CNS(=O)(=O)c3cccc4cccnc34)C2)c1 (stereo not given) | -5.85% (inactive)
CCCCCCCCCCCCCCCCn1cc[n+](C)c1 | 22.9% (inactive)
CCCCCCn1ccc(=N)cc1 | -2.46% (inactive)
CCCC(=O)c1ccc(N2CCN(C(=O)OCC)CC2)c(F)c1 | 1.25% (inactive)
Cc1cc([N+](=O)[O-])cc(/C=N\NC(=O)C2COc3ccccc3O2)c1O (stereo not given) | -5.46% (inactive)
O=C(N/N=C\c1ccc(-c2ccccc2[N+](=O)[O-])o1)C1COc2ccccc2O1 (stereo not given) | 6.06% (inactive)
O=C(N/N=C\c1ccc(O)c([N+](=O)[O-])c1)C1COc2ccccc2O1 (stereo not given) | -12.2% (inactive)
COc1cc(/C=N\NC(=O)C2COc3ccccc3O2)cc(OC)c1O (stereo not given) | -4.27% (inactive)
CC(C)[C@H](NC(=O)OCc1ccccc1)C(=O)OCC(=O)NC1(C#N)CCCC1 | 10.7% (inactive)
CC1CCC/C(=N\NC(=O)Nc2ccccc2)C1 (stereo not given) | 2.46% (inactive)
COc1ccc2cc(C(=O)C3CCCN(C(=O)c4cnn(C(C)C)c4)C3)ccc2c1 (stereo not given) | 2.9% (inactive)

Compound | inhibition
CN(CC(=O)Nc1ccc(F)cc1)C(=O)c1cccc(S(=O)(=O)N2CCN(c3ccccc3)CC2)c1 | -1.79% (inactive)
CC(C)(C)CN1CCN(CCCc2ccccc2)C(CCO)C1 (stereo not given) | -4.44% (inactive)
CCc1cc(CNC(=O)CC2C(=O)NCCN2Cc2c(F)cccc2Cl)on1 (stereo not given) | -1.45% (inactive)
Oc1ccc(/C=N/NC(=S)Nc2cccnc2)c(O)c1 | 29.1% (inactive)
Oc1ccc(/C=N/NC(=S)Nc2cccnc2)c(O)c1O | 8.35% (inactive)
CCn1c(CNC(=O)C2CCCCC2)cc2cc(C)ccc21 | -0.55% (inactive)
COc1ccc(C(=O)C2CCCN(C(=O)C3CCOCC3)C2)c(C)c1 (stereo not given) | 4.46% (inactive)
CCCCCc1ccc(OCCCC[n+]2ccc(C)cc2)c(CCCCC)c1 | 15.8% (inactive)
CCCCCc1ccc(OCCCC[n+]2ccccc2)c(CCCCC)c1 | 3.64% (inactive)
C[n+]1cn(Cc2cc(Cl)ccc2OC(F)F)c2ccccc21 | -3.69% (inactive)
CCCCCc1ccc(OCCCC[n+]2cccc(C)c2)c(CCCCC)c1 | 3.26% (inactive)
O=C1CC(C(=O)Nc2ccccc2)N=C(N2CCCCC2)N1 (stereo not given) | 0.85% (inactive)
OCC[C@H]1C[C@@H](O)[C@H](O)[C@]2(CCCCO2)O1 | -4.87% (inactive)
O=C(Cn1cc(SCc2cccc(Cl)c2)c2ccccc21)N1CCOCC1 | -8.83% (inactive)
CC(C)c1ccc(C2NC(=S)NC3=C2C(=O)CCC3)cc1 (stereo not given) | 1.24% (inactive)
CCOC(=O)/C=c1\s/c(=C\c2ccc(C(F)(F)F)cc2)c(=O)n1CC(=O)NCc1ccco1 | -2.01% (inactive)
CCOC(=O)c1cn(-c2nc(-c3ccc(Cl)cc3)cs2)c2c(F)c(N3CC(C)OC(C)C3)c(F)cc2c1=O (stereo not given) | 10.3% (inactive)
CCn1cc(C(=O)O)c(=O)c2cnc(N3CCN(C(=S)Nc4ccc(F)cc4)CC3)nc21 | -3.34% (inactive)
CCn1cc(C(=O)O)c(=O)c2cnc(N3CCN(C(=S)Nc4ccccc4C(F)(F)F)CC3)nc21 | 3.15% (inactive)
Cc1c(-n2cc(C(=O)O)c(=O)c3cc(F)c(N4CCCC(O)C4)c(F)c32)c(=O)n(-c2ccccc2)n1C (stereo not given) | 2.04% (inactive)
S=C(NC1CC2CCC1C2)N1CCN(c2cccc(Cl)c2)CC1 (stereo not given) | -2.31% (inactive)
O=S(=O)(c1ccc(F)c(F)c1F)N1CCN(C(=S)NC2CC3CCC2C3)CC1 (stereo not given) | -4.07% (inactive)
COC(=O)CC1C(=O)NCCN1C(=S)Nc1ccc(F)cc1 (stereo not given) | 0.13% (inactive)

Reference: PubChem BioAssay AID1863 (Southern Research Specialized Biocontainment Screening …, 2009)
